In PubChem BioAssay:
For part of these data: Measured potencies and affinities stand elsewhere. Calls of active or inactive are those of the source. Unless noted, the rule behind the calls is not given here.

Legend:
[1] = antimalarial activity against Dd2 strain (AID 2302;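 active = growth inhibition above 50% at the single 2 µM test dose, taken to imply half-maximal potency below 2 µM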;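 note: 0% = DMSO untreated growth and 100% = chloroquine plus artemisinin killed control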); settings: P. falciparum Dd2 in RBCs, LDH growth readout, 72 h; at 2 µM; hits give high values
[2] = human hepatoma cell viability loss – ATP luminescence, cytotoxicity control for P. falciparum antimalarial project, primary screen (AID 2303;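 active = inhibition above 50%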;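 note: 0% = DMSO wells and 100% = digitonin-killed cells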); settings: HepG2 viability, 24-48 h, at 10 µM, hits give high values
[3] = target: L-lactate dehydrogenase (Plasmodium falciparum (isolate CDC / Honduras)) (UniProt Q27743); assay: PfLDH activity inhibition – cell lysate, 3D7 strain, counter-screen for P. falciparum growth inhibition project (AID 2304);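 note: 0% = vehicle and 100% = reference inhibitor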; settings: P. falciparum 3D7 crude extract, LDH APAD/NBT absorbance; at 2 µM; hits give high values
[4] = inhibition of 3D7 malaria parasite growth – strain 3D7 (AID 2306);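 note: 0% = DMSO wells and 100% = chloroquine plus artemisinin control wells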; settings: P. falciparum 3D7 erythrocytic growth, LDH absorbance, 72 h; at 2 µM; hits give high values
[5] = target: Calcium-dependent protein kinase 1 (Plasmodium falciparum (isolate 3D7)) (UniProt P62344); assay: PfCDPK1 kinase inhibitors, biochemical, TCAMS library (AID 1159585; cut-off not given, nearly all actives have IC50 up to about 0.98 µM;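 note: inhibitors leave more ATP so luminescence rises with inhibition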); settings: recombinant PfCDPK1, Kinase-Glo ATP depletion luminescence
[6] = target: Plasmodium falciparum protein kinase 6 (PK6, PF3D7_1337100) (UniProt Q8IDW1); assay: PfPK6 kinase inhibitors, biochemical, TCAMS library (AID 1159586); settings: recombinant PfPK6, Kinase-Glo ATP depletion luminescence
[7] = target: Protein kinase 7 (PK7), Plasmodium falciparum 3D7 (PF3D7_0213400) (UniProt Q7YTF7); assay: inhibition of Plasmodium PK7 catalytic activity – biochemical, TCAMS antimalarial set, Kinase-Glo luminescence (AID 1159587); settings: recombinant PfPK7, Kinase-Glo ATP depletion luminescence
[8] = target: Calcium-dependent protein kinase 4 (Plasmodium falciparum (isolate 3D7)) (UniProt Q8IBS5); assay: PfCDPK4 kinase inhibitors, biochemical, TCAMS library (AID 1159588; cut-off not given, nearly all actives have IC50 up to about 0.91 µM); settings: recombinant PfCDPK4, Kinase-Glo ATP depletion luminescence
Sequence of Calcium-dependent protein kinase 4 (Plasmodium falciparum (isolate 3D7)) (Q8IBS5 whole entry, looked up): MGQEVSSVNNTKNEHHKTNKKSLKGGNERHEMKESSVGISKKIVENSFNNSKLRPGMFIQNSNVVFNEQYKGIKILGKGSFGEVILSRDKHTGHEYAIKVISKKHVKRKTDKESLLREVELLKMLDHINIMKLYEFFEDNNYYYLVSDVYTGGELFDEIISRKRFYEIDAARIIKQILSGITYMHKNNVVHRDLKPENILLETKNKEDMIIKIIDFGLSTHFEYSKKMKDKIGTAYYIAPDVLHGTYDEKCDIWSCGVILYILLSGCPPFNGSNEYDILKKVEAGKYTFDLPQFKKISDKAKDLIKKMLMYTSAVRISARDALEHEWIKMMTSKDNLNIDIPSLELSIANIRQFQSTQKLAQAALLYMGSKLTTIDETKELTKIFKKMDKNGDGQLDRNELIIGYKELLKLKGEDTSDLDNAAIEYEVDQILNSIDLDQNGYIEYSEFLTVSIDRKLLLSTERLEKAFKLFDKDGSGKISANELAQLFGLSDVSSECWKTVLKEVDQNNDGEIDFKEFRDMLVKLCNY

Sequence of Protein kinase 7 (PK7), Plasmodium falciparum 3D7 (PF3D7_0213400) (Q7YTF7 1-343): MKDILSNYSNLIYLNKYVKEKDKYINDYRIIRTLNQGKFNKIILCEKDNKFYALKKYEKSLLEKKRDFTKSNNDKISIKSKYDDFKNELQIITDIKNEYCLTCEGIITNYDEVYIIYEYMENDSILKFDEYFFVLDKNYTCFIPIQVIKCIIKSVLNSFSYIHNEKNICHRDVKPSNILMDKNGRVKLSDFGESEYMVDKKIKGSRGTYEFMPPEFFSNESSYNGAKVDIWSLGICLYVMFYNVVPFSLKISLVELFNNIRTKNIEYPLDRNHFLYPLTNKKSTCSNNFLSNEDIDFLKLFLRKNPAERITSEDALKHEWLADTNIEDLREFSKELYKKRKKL
Sequence of Calcium-dependent protein kinase 1 (Plasmodium falciparum (isolate 3D7)) (P62344 whole entry, looked up): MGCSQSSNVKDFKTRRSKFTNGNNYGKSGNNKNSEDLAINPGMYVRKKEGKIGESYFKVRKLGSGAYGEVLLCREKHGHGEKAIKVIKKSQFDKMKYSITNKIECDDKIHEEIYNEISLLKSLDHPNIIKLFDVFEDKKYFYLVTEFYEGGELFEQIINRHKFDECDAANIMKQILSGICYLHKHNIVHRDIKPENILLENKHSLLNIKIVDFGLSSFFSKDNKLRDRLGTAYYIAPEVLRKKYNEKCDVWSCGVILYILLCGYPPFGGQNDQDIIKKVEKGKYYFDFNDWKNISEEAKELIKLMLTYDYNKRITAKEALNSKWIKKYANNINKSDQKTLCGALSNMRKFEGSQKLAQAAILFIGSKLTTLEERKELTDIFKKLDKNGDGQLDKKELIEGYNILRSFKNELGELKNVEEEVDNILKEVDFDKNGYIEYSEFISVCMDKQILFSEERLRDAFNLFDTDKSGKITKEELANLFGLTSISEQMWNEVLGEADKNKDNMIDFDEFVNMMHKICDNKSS
Sequence of L-lactate dehydrogenase (Plasmodium falciparum (isolate CDC / Honduras)) (Q27743 whole entry, looked up): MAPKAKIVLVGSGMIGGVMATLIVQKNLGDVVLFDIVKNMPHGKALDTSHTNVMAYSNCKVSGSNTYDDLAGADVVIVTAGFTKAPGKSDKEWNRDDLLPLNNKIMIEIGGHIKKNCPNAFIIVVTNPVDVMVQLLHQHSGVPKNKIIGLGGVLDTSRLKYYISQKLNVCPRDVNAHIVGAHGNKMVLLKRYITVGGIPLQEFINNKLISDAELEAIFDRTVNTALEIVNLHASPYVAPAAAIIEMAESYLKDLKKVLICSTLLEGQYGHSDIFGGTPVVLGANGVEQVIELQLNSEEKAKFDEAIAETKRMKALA
Sequence of Plasmodium falciparum protein kinase 6 (PK6, PF3D7_1337100) (Q8IDW1 1-305): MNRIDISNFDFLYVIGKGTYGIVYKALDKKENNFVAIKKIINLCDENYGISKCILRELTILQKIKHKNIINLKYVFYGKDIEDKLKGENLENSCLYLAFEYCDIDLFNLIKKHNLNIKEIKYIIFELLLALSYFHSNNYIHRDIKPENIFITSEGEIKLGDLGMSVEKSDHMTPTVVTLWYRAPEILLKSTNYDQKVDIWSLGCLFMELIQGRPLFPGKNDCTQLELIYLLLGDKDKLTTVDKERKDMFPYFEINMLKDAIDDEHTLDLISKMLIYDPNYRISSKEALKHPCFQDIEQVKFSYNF

CCCCCCn1c(Sc2ccc(C#N)c([N+](=O)[O-])c2)nnc1-c1ccc(N(C)C)cc1
inactive: growth inhibition [1] 25% | inhibition [2] -1% | inhibition [3] 7% | outcome [5] | outcome [6] | outcome [7] | outcome [8]
active: growth inhibition [4] 92%

Cc1ccc2cc(NC(=O)c3cccc(C(=O)Nc4ccc5nc(C)ccc5c4)n3)ccc2n1
active: growth inhibition [4] 92%
inactive: growth inhibition [1] 23% | inhibition [2] 21% | inhibition [3] 4% | outcome [5] | outcome [6] | outcome [7] | outcome [8]

COc1ccc(CNCCCCCCCNCc2ccc(Cl)c(Cl)c2)cc1Cl
inactive: growth inhibition [1] 18% | inhibition [2] 27% | inhibition [3] 4% | outcome [5] | outcome [6] | outcome [7] | outcome [8]
active: growth inhibition [4] 90%

Nc1ccc(Nc2ccnc3ccc(C(F)(F)F)cc23)cc1O
inactive: inhibition [2] 1% | inhibition [3] 5% | outcome [5] | outcome [6] | outcome [7] | outcome [8]
active: growth inhibition [1] 59% | growth inhibition [4] 98%

CC(C)C[C@H](NC(=O)c1ccc(OCCN2CCOCC2)cc1)C(=O)NC(/C=N/N1CCCC1=O)C(C)C (some centres not stated)
active: growth inhibition [1] 81% | growth inhibition [4] 90%
inactive: inhibition [2] 3% | inhibition [3] -2% | outcome [5] | outcome [6] | outcome [7] | outcome [8]

Cc1cc2c(cc1C(F)(F)F)N(C(=O)Nc1cc(C(=O)NC3CCN(Cc4ccccc4)C3)cc(C(F)(F)F)c1)CC2 (configuration not stated)
inactive: inhibition [2] 22% | inhibition [3] 0% | outcome [5] | outcome [6] | outcome [7] | outcome [8]
active: growth inhibition [1] 97% | growth inhibition [4] 101%

OC(CN1c2ccccc2Sc2ccccc21)CN(C1CCCCC1)C1CCCCC1 (configuration not stated)
active: growth inhibition [1] 96% | growth inhibition [4] 99%
inactive: inhibition [2] 46% | inhibition [3] -5% | outcome [5] | outcome [6] | outcome [7] | outcome [8]

Cc1cc(=O)c2cc(Oc3cccc(OC(F)(F)F)c3)ccc2[nH]1
inactive: inhibition [2] 9% | inhibition [3] 2% | outcome [5] | outcome [6] | outcome [7] | outcome [8]
active: growth inhibition [1] 80% | growth inhibition [4] 90%

Cc1cc(N)c2cc(NC(=O)c3cc4ccccc4s3)ccc2n1
inactive: inhibition [3] 2% | outcome [5] | outcome [6] | outcome [7] | outcome [8]
active: growth inhibition [1] 99% | inhibition [2] 100% | growth inhibition [4] 101%

Cn1c(Nc2cc(C(C)(C)C)on2)nc2cc(Nc3ccnc(Nc4ccc(CS(C)(=O)=O)cc4)n3)ccc21
inactive: inhibition [2] 37% | inhibition [3] -1% | outcome [5] | outcome [6] | outcome [7] | outcome [8]
active: growth inhibition [1] 68% | growth inhibition [4] 101%

COc1ccc(CN(C)CCCc2ccc(NC(=O)c3cccc4c(=O)c5ccccc5[nH]c34)cc2)cc1OC
inactive: inhibition [3] -1% | outcome [5] | outcome [6] | outcome [7] | outcome [8]
active: growth inhibition [1] 54% | inhibition [2] 77% | growth inhibition [4] 99%

Cc1ccc(C(=O)Nc2ccc(F)c(F)c2F)cc1S(=O)(=O)N1CCCCC1
active: growth inhibition [1] 69% | growth inhibition [4] 92%
inactive: inhibition [2] 3% | inhibition [3] -8% | outcome [5] | outcome [6] | outcome [7] | outcome [8]

CC(C)CNCc1ccc(-c2cccc(CNC3CCN(Cc4ccccc4)CC3)c2)cc1
active: growth inhibition [1] 100% | growth inhibition [4] 101%
inactive: inhibition [2] 34% | inhibition [3] -9% | outcome [5] | outcome [6] | outcome [7] | outcome [8]

Cc1cc(OCCCN2CCC(NS(=O)(=O)c3cccc(Br)c3)CC2)c2ccccc2n1
inactive: growth inhibition [1] 28% | inhibition [2] 28% | inhibition [3] -2% | outcome [5] | outcome [6] | outcome [7] | outcome [8]
active: growth inhibition [4] 95%

CCOc1cc2c(cc1S(=O)(=O)c1ccc(COc3ccc(C(F)(F)F)cc3)cc1)CCN(C)CC2
inactive: growth inhibition [1] 14% | inhibition [2] 27% | inhibition [3] -5% | outcome [5] | outcome [6] | outcome [7] | outcome [8]
active: growth inhibition [4] 87%

N=C(N)c1ccc(NC(=O)c2cc(Sc3ccc(O)c(C(=O)Nc4ccc(C(=N)N)cc4)c3)ccc2O)cc1
inactive: inhibition [2] 11% | inhibition [3] 2% | outcome [5] | outcome [6] | outcome [7] | outcome [8]
active: growth inhibition [1] 87% | growth inhibition [4] 93%

CN1CCC(Oc2ccc(CN3CC[C@H](NC(=O)c4cccc(C#N)c4)C3)c3ccccc23)C1 (some centres not stated)
inactive: growth inhibition [1] 30% | inhibition [2] 10% | inhibition [3] -1% | outcome [5] | outcome [6] | outcome [7] | outcome [8]
active: growth inhibition [4] 97%

CCCCCCNC(=O)C1Cc2c([nH]c3cc(Cl)ccc23)C2(CCN(CCC)CC2)N1 (configuration not stated)
active: growth inhibition [4] 92%
inactive: growth inhibition [1] 18% | inhibition [2] 8% | inhibition [3] 0% | outcome [5] | outcome [6] | outcome [7] | outcome [8]

CC1(C(=O)Nc2ccc([N+](=O)[O-])cc2O)CC2c3ccccc3C1c1ccccc12 (configuration not stated)
inactive: growth inhibition [1] 16% | inhibition [2] 37% | inhibition [3] 3% | outcome [5] | outcome [6] | outcome [7] | outcome [8]
active: growth inhibition [4] 98%

O=C(c1cc(-c2ccco2)[nH]n1)N1CCN(S(=O)(=O)c2ccc(Br)cc2)CC1
active: growth inhibition [1] 90% | growth inhibition [4] 95%
inactive: inhibition [2] 1% | inhibition [3] -5% | outcome [5] | outcome [6] | outcome [7] | outcome [8]

CC(C)(Oc1c(C2CCN(CCCCNC(=O)c3ccc(-c4ccc(C#N)cc4)cc3)CC2)ccc2c1CCCC2)C(N)=O
active: growth inhibition [1] 82% | growth inhibition [4] 100%
inactive: inhibition [2] 34% | inhibition [3] 6% | outcome [5] | outcome [6] | outcome [7] | outcome [8]

CNC(=O)C1Cc2c([nH]c3cc(Cl)ccc23)C2(CCN(CCc3ccccc3)CC2)N1 (configuration not stated)
inactive: growth inhibition [1] 3% | inhibition [2] 14% | inhibition [3] 4% | outcome [5] | outcome [6] | outcome [7] | outcome [8]
active: growth inhibition [4] 91%

O=C(/C=C/c1ccc(Cl)c(Cl)c1)NCCCCCN1CCCN(C(=O)Nc2ccc(Cl)c(Cl)c2)CC1
inactive: growth inhibition [1] 2% | inhibition [3] 2% | outcome [5] | outcome [6] | outcome [7] | outcome [8]
active: inhibition [2] 55% | growth inhibition [4] 100%

CCCNC(=O)c1ccnc(-c2ccc(CNC3Cc4ccccc4C3)cc2)c1
inactive: growth inhibition [1] 21% | inhibition [2] 24% | inhibition [3] -3% | outcome [5] | outcome [6] | outcome [7] | outcome [8]
active: growth inhibition [4] 92%

COc1cc(F)c2nccc([C@@H](O)CN3CC[C@@H](NC(=O)OCc4ccccc4)[C@@H](F)C3)c2c1
inactive: inhibition [2] 44% | inhibition [3] 2% | outcome [5] | outcome [6] | outcome [7] | outcome [8]
active: growth inhibition [1] 100% | growth inhibition [4] 99%

Cc1cc(N[C@@H](Cc2ccccc2)C(=O)NCc2cccs2)nc(NCCc2cccnc2)n1
inactive: growth inhibition [1] 38% | inhibition [2] 10% | inhibition [3] -4% | outcome [5] | outcome [6] | outcome [7] | outcome [8]
active: growth inhibition [4] 84%

CN(C)c1cccc2c(S(=O)(=O)Nc3cccc(CCN4CCC(N5CCCCC5)CC4)c3)cccc12
active: growth inhibition [1] 54% | growth inhibition [4] 98%
inactive: inhibition [2] 41% | inhibition [3] -2% | outcome [5] | outcome [6] | outcome [7] | outcome [8]

C=CCn1c(Sc2ccc(C#N)c([N+](=O)[O-])c2)nnc1-c1cccc(Cl)c1
inactive: inhibition [2] 41% | inhibition [3] -1% | outcome [5] | outcome [6] | outcome [7] | outcome [8]
active: growth inhibition [1] 54% | growth inhibition [4] 97%

COc1ccc2ncc(C#N)c(CCN3CCC(NCc4ccc5c(c4)OCCO5)CC3)c2c1
inactive: growth inhibition [1] 31% | inhibition [2] 12% | inhibition [3] -4% | outcome [5] | outcome [6] | outcome [7] | outcome [8]
active: growth inhibition [4] 96%

COc1ccc(OC)c(NC(=O)c2c(-c3c(F)cccc3Cl)noc2C)c1
active: growth inhibition [4] 94%
inactive: growth inhibition [1] 25% | inhibition [2] -1% | inhibition [3] -1% | outcome [5] | outcome [6] | outcome [7] | outcome [8]

Nc1c2c(nc3ccc(NC(=O)CCCCCCc4ccccc4)cc13)CCCC2
active: growth inhibition [1] 90% | inhibition [2] 100% | growth inhibition [4] 100%
inactive: inhibition [3] 4% | outcome [5] | outcome [6] | outcome [7] | outcome [8]

Cc1cc(NN=Cc2ccccc2Cl)c2cc(F)ccc2n1
inactive: growth inhibition [1] 4% | inhibition [2] 5% | inhibition [3] -2% | outcome [5] | outcome [6] | outcome [7] | outcome [8]
active: growth inhibition [4] 101%

CCc1cn2c3c(cc(C(=O)N[C@@H](Cc4ccccc4)[C@H](O)CNCc4ccc(C)cc4)cc13)N(C)S(=O)(=O)CC2
inactive: inhibition [2] -4% | inhibition [3] 5% | outcome [5] | outcome [6] | outcome [7] | outcome [8]
active: growth inhibition [1] 98% | growth inhibition [4] 99%

NC1CCN(Cc2cccc(-c3ccc(-c4nc5ccccc5[nH]4)cc3)c2)C1 (configuration not stated)
inactive: inhibition [2] 24% | inhibition [3] -7% | outcome [5] | outcome [6] | outcome [7] | outcome [8]
active: growth inhibition [1] 58% | growth inhibition [4] 100%

NC(N)=NC(=O)Nc1ccc(Cl)c(Cl)c1
active: growth inhibition [4] 95%
inactive: growth inhibition [1] 13% | inhibition [2] 29% | inhibition [3] 1% | outcome [5] | outcome [6] | outcome [7] | outcome [8]

O=C(Nc1ccc(Cl)cc1)c1cccc2[nH]c(C(F)(F)F)nc12
inactive: inhibition [3] -6% | outcome [5] | outcome [6] | outcome [7] | outcome [8]
active: growth inhibition [1] 98% | inhibition [2] 84% | growth inhibition [4] 93%

COc1cccc(NC(=O)Nc2c(-c3cccc(C(F)(F)F)c3)c(C(F)(F)F)nn2C)c1
inactive: growth inhibition [1] 30% | inhibition [2] 2% | inhibition [3] 7% | outcome [5] | outcome [6] | outcome [7] | outcome [8]
active: growth inhibition [4] 93%

c1ccc(-n2cncn2)cc1
inactive: inhibition [2] 0% | inhibition [3] 6% | outcome [5] | outcome [6] | outcome [7] | outcome [8]
active: growth inhibition [1] 96% | growth inhibition [4] 93%

CCCc1cn2c3c(cc(C(=O)N[C@@H](Cc4ccccc4)[C@H](O)CNC4CCCCC4)cc13)N(C)S(=O)(=O)CC2
inactive: inhibition [2] 3% | inhibition [3] -2% | outcome [5] | outcome [6] | outcome [7] | outcome [8]
active: growth inhibition [1] 98% | growth inhibition [4] 99%
